High-throughput results deposited in PubChem by National Center for Advancing Translational Sciences (NCATS).
FBPA coupling cs – qHTS Assay for Inhibitors of Fructose-1,6-bisphosphate Aldolase from Giardia Lamblia: Coupling assay counterscreen. coupling enzyme system counterscreen, AmpLite Red fluorescence. actives 0.67% (n = 290,000). activity change, negative = inhibition, % at 58.2 µM, hits read low; in the data active = activity change below about -30%
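Compounds tested against the coupling enzymes alone at 57.5 uM final; readout was AmpLite Red fluorescence (525/598 nm) after 20 min at RT.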
JMJD2E inh – qHTS Assay for Inhibitors of Human Jumonji Domain Containing 2E (JMJD2E); Lysine-specific demethylase 4E (Homo sapiens), B2RXH2; JMJD2E catalytic domain, FDH-coupled NADH fluorescence (FDH is formaldehyde dehydrogenase); Potency, µM (highest dose often 57.1 µM), for the others: at the top dose activity change, negative = inhibition, actives largely listed as inhibitors; actives 1.6% (n = 230,000); AID 2147, 2009;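 also: potency is read from the fitted curve at half-maximal effect; 0% = wells with enzyme and -100% = buffer wells without enzyme; nearly all actives have a fitted effect of over 50% in size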
Target sequence (B2RXH2 1-337 limits assumed): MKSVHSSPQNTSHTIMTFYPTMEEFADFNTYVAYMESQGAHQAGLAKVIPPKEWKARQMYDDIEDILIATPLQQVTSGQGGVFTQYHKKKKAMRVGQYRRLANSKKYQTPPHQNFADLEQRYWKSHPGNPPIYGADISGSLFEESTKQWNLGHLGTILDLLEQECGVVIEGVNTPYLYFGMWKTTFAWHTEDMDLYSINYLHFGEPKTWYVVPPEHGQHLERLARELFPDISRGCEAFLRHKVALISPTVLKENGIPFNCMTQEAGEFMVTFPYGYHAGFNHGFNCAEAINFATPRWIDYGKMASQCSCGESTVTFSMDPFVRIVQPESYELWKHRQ
Sfp PPTase inh – qHTS Assay for Inhibitors of Bacillus subtilis Sfp phosphopantetheinyl transferase (PPTase). 4'-phosphopantetheinyl transferase ffp (Bacillus subtilis), Q9F4F7. Biochemical Sfp PPTase activity, qHTS. Potency, µM, for the others: largest response in the series, negative = inhibition, hits mostly inhibitors. actives 3.5% (n = 310,000). AID 1490, 2009; active = well fitted curve in the direction sought with a large enough effect; inconclusive = small, poorly fitted or top-dose-only effect, or another doubt; inactive = no such curve, though single readings can be large; an effect the other way counts as inactive or inconclusive;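 also: the enzyme is Sfp with the accession as filed and its product quenches rhodamine fluorescence; potency is read from the fitted curve at half-maximal effect; 0% = enzyme reaction without inhibitor and -100% = no enzyme wells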
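Fluorescence-quenching assay with 15 nM Sfp, 5 uM rhodamine-CoA and 12.5 uM BHQ-2-labelled ybbR peptide in pH 7.6 Hepes/MgCl2 buffer. Enzyme was pre-incubated with compound for 15 min at room temperature. Rate was taken from the 30-min fluorescence change (525/598 nm).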
ALDH1A1 block – qHTS Assay for Inhibitors of Aldehyde Dehydrogenase 1 (ALDH1A1); AID 1030, 2008; actives 7.3% (n = 220,000); Aldehyde dehydrogenase 1A1 (Homo sapiens), P00352; Purified ALDH1A1, NADH fluorescence, propionaldehyde substrate; Potency, µM (doses to about 75.3 µM), for the others: top-dose activity, negative = inhibition, hits mostly inhibitors;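 also: potency is read from the fitted curve at half-maximal effect; plate controls were no enzyme wells and a reference inhibitor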
NPSR antagonist – qHTS Assay for Antagonists of the Neuropeptide S Receptor: cAMP Signal Transduction; actives 1% (n = 220,000); CHO-NPSR cells, cAMP TR-FRET, antagonist mode; AID 1461, 2008; Q6W5P4; Potency, µM (top dose mostly 38.3 µM), for inactives: at the highest dose activity change, negative = inhibition, most hits filed as inhibitors; active = well fitted curve in the direction sought with a large enough effect; inconclusive = small, poorly fitted or top-dose-only effect, or another doubt; inactive = no such curve, though single readings can be large; an effect the other way counts as inactive or inconclusive; also: potency is read from the fitted curve at half-maximal effect; nearly all actives have a fitted effect of over 50% in size
RGS12 GoLoco inh – qHTS Assay for Inhibitors of RGS12 GoLoco Motif Activity (Red Fluorophore). Guanine nucleotide-binding protein G(i) subunit alpha-1 (Homo sapiens), P63096. Gai1:RGS12 GoLoco peptide FP, rhodamine, 10 min. Potency, µM (highest dose often 61.6 µM), for the others: top-dose activity, negative = inhibition, most hits filed as inhibitors. actives 0.44% (n = 230,000). AID 880, 2007; active = well fitted inhibition curve with a large enough effect, not every such curve was filed as active; inactive = no such curve, though single readings can be large or run the other way; also: potency is read from the fitted curve at half-maximal effect; nearly all actives have a fitted effect of over 30% in size
Target sequence (P63096 whole entry, looked up): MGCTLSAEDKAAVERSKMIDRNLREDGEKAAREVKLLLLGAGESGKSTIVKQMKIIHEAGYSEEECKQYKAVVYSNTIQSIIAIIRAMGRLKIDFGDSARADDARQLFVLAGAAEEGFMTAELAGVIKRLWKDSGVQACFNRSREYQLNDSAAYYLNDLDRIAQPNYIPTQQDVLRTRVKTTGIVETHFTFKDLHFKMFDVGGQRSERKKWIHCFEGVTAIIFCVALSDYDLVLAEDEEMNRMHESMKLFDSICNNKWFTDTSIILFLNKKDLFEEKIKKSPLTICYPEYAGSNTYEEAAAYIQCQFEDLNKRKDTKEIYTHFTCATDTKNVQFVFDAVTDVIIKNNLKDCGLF
* marks the source's active call; other numbers are inactive results; i = inactive; ? = inconclusive; / = no result given; [ ] = another dose, or the depositor's remark. This is a sample that favours compounds with a hit; in the whole collection about 8.5% have one here. Unless noted, calls follow the shape of the dose curve; as a rule, active = well fitted inhibition curve with a large enough effect (not every such curve was filed as active); inconclusive = small, poorly fitted or top-dose-only effect, or another doubt; inactive = no such curve, though single readings can be large or run the other way. Unless noted, % is scaled to controls: 0 for no effect and ±100 for the full control effect.

SMILES	FBPA coupling cs	JMJD2E inh	Sfp PPTase inh	ALDH1A1 block	NPSR antagonist	RGS12 GoLoco inh
O=C(CN(c1ccccc1)S(=O)(=O)c1ccccc1[N+](=O)[O-])Nc1cccnc1	-1	/	7%	/	/	/
O=c1cc(CSc2nnc(NC3CCCCC3)s2)nc2sccn12	-7	-8%	16%	-10%	7%	6%
Cc1ccc(NC(=O)N2CCCCCC2)c(C)c1	2	/	26%	/	/	/
Cc1ccc(S(=O)(=O)NNC(=S)NC(=O)c2ccc([N+](=O)[O-])cc2)cc1	0	19%	11%	18µM*	6%	0%
COc1ccc(-n2c(CN3CCN(C)CC3)nc3ccc([N+](=O)[O-])cc3c2=O)c(OC)c1	-1	/	-4%	/	/	/
COc1ccc(CNCC(O)COc2ccc(C(C)(C)c3ccccc3)cc2)cc1 (stereo not drawn)	-1	/	56µM*	/	/	/
O=C(Nc1ccccn1)Nc1cccs1	-4	2%	50µM*	-3%	-6%[46.1 µM]	6%
Cc1ccccc1C1C(C#N)=C2N=C(N)c3c(sc4c3CCCCC4)N2C2=C1C(=O)CCC2 (stereo not drawn)	0	0%	50µM*	2.2µM*	-19%[46.1 µM]	19%
CCCCc1ccc(/C=C(\C#N)C(N)=S)s1	-1	-17%	40µM*	?	?	13%
Cc1cccc[n+]1C1C(c2ccc([N+](=O)[O-])cc2)C(C#N)=C(C(=C=[N-])C#N)NC1(O)C1CC1 (stereo not drawn)	-2	13µM*	17%	4%	0%	-8%
CCOc1ccc(NC(=S)Nc2cc(-c3ccccc3)[nH]n2)cc1	-6	6%	9%	13µM*	?	8%
S=C(NC1CCCCC1)N1CCCCC1	-1	0%	5%	/	5%	11%
Cc1ccc(S(=O)(=O)N2CCN(C(=O)/C=C/c3ccco3)CC2)cc1	2	-3%	?	22µM*	3%	-13%
CCOc1cc(C(=O)CCC(=O)OCC(=O)N2c3ccccc3NC(=O)C2(C)C)ccc1O	-1	6%	6%	14µM*	2%[46.1 µM]	-1%
O=C(CSc1nc2nc(-c3cccs3)cc(C(F)(F)F)c2c(=O)[nH]1)C(F)(F)F	3	/	79µM*	/	/	/
COc1cccc(-n2c(CN3CCN(Cc4ccccc4)CC3)nc3ccc([N+](=O)[O-])cc3c2=O)c1	-5	-20%	-5%	24µM*	5%	-2%
O=C(N[C@H](C(=O)O)c1ccccc1)C1CCC(Cn2cnc3ccccc3c2=O)CC1 (stereo partly drawn)	2	-11%	2%	/	13%	9%
CC[C@H](C)[C@H](NC(=O)[C@H](Cc1ccc(O)cc1)NC(=O)[C@H](Cc1cnc[nH]1)NC(=O)[C@H](CCCNC(=N)N)NC(=O)[C@H](CC(C)C)NC(=O)[C@H](C)NC(=O)[C@H](CO)NC(=O)[C@H](Cc1ccc(O)cc1)NC(=O)[C@H](Cc1ccc(O)cc1)NC(=O)[C@H](CCCNC(=N)N)NC(=O)[C@H](C)NC(=O)[C@H](CCSC)NC(=O)[C@H](CC(=O)O)NC(=O)[C@H](CCC(=O)O)NC(=O)[C@H](C)NC(=O)[C@@H]1CCCN1)C(=O)N[C@@H](CC(N)=O)C(=O)N[C@@H](CC(C)C)C(=O)N[C@H](C(=O)N[C@H](C(=O)N[C@@H](CCCNC(=N)N)C(=O)N[C@@H](CCC(N)=O)C(=O)N[C@@H](CCCNC(=N)N)C(=O)N[C@@H](Cc1ccc(O)cc1)C(N)=O)[C@@H](C)O)[C@@H](C)CC	0	/	?	/	/	/
Cc1cccc(CN2CCc3c(OCC(=O)NCc4ccco4)cccc3C2=O)c1	1	-1%	-9%	22µM*	-29%	9%
Cc1ccc(N2C(=O)[C@@H]3[C@H](C2=O)[C@H]2C=CC=NN2[C@@H]3C(=O)Nc2ccc(Cl)cc2)cc1	-5	-20%	40µM*	7.9µM*	-10%[46.1 µM]	16%
NC(N)=NCCC[C@H](NC(=O)CC1(CC(=O)N2CCN(C3c4ccccc4NC(=O)c4ccccc43)CC2)CCCC1)C(=O)NCCn1c(=O)n(-c2ccccc2)n(-c2ccccc2)c1=O (stereo partly drawn)	0	2%	?	5%	/	5%
Cn1c[n+](C)cc1/C=N/O	0	0%	0%	15%	-3%[46.1 µM]	4µM*
CCC(C(=O)NC(C)(C)C)N(C(=O)c1ccc(Cl)nc1)C1CCCC1 (stereo not drawn)	1	9%	4%	9%	8%	1%
CN=CC1=C(O)CC(C)(C)CC1=O	2	-1%	16%	0%	-8%[46.1 µM]	3%
Cc1ccc(-n2ncc3c(SCC(N)=O)ncnc32)cc1C	-2	/	13%	/	/	/
SMILES	FBPA coupling cs	JMJD2E inh	Sfp PPTase inh	ALDH1A1 block	NPSR antagonist	RGS12 GoLoco inh
CC1(C)Cc2nc3sc4c(=O)n(CC(=O)NCc5ccco5)cnc4c3cc2CO1	-2	?	-1%	22µM*	2%[46.1 µM]	7%
O=c1[nH]c(/C=C2\C=Nc3ccccc32)c(O)n1Cc1ccccc1F	-5	?	-18%	13µM*	-54%	13%
COc1cc(C(=O)NC(C)CCn2cccn2)ccc1OC1CCN(C(C)=O)CC1 (stereo not drawn)	/	/	27%	/	/	/
COc1ccc(C(C#N)N2CCC(c3ccccc3)=N2)cc1OC (stereo not drawn)	0	-11%	13%	2.2µM*	0%	-3%
COc1ccc(C(CNC(=O)c2ccc(S(=O)(=O)N(C)C)cc2)N2CCCCC2)cc1 (stereo not drawn)	1	2%	16%	10µM*	-2%	8%
O=C(NCc1ccco1)c1csc2c1CCCC2	-1	7%	4%	?	5%	8%
Fc1ccccc1NC(=S)NCc1ccccc1	-1	/	36%	/	/	/
COc1ccccc1NS(=O)(=O)c1cc(NC(=O)c2cc(=O)[nH]c3ccccc23)ccc1N1CCOCC1	0	-21%	-12%	/	-12%	7%
O=C1C(=C2CCCCC2)SC(=S)N1Cc1ccco1	0	0%	40µM*	18µM*	-21%[46.1 µM]	8%
COc1ccc(CN2CCN(Cc3cc4ccccc4o3)CC2CCO)cc1C (stereo not drawn)	0	/	11%	/	/	/
O=C(NCc1ccco1)C1CCN(c2nc3ccccc3n2Cc2ccccc2F)CC1	5	1%	?	28µM*	-9%[46.1 µM]	-9%
COCCn1c(=O)c(-c2cn(C)c3ccccc23)nc2cnc(N3CCNCC3)nc21	2	/	4%	?	/	4%
O=C(CCn1cccn1)Nc1ccc2c(c1)OCO2	1	/	12%	/	/	/
COC(=O)CCCC1=CC2=C(c3ccccc3)C(=O)C(C)(OC(=O)C3CCCC3)C(=O)C2=CN1CCCCO (stereo not drawn)	-24	?	-7%	?	17%	-11%[14.2 µM]
O=C(O)C1CCCCC1C(=O)Nc1ccccc1Cl (stereo not drawn)	0	2%	25%	2%	-8%[46.1 µM]	6%
O=C(c1cc2cc([N+](=O)[O-])ccc2oc1=O)N1CCOCC1	1	?	?	13µM*	2%	6%
COc1ccc(C(=O)NCC23C=CC(O2)C2C(=O)N(Cc4ccccc4)C(=O)C23)cc1 (stereo not drawn)	0	8%	?	7.9µM*	-8%[46.1 µM]	-19%
O=C(CCS(=O)(=O)Cc1ccccc1)N1CCN(c2ccccc2)CC1	10	-2%	19%	?	-13%[46.1 µM]	-3%
COc1ccc(OCCCC(=O)N(C)CC(=O)Nc2ccccc2Cl)cc1	/	/	11%	/	/	/
